Laboratory results published in PubChem BioAssay (NCATS).
Inconclusive results are not listed. Entries that show only a call come without a potency. Values without a mark were called inactive. Calls of active or inactive are those of the source. Unless noted, calls come from the whole dose curve.

Tests used:
[1] = qHTS for Inhibitors of the Functional Ribonucleoprotein Complex (vRNP) of Lassa (LASV) Arenavirus: LASV Primary Screen - GLuc reporter signal (AID 1347082; calls by dose curve; tested in HEK293 reporter line; note: nearly all actives have a fitted effect of over 60% in size; for activity change, negative = inhibition: series mostly up to about 57 µM)
[2] = qHTS for Inhibitors of the Functional Ribonucleoprotein Complex (vRNP) of Lassa (LASV) Arenavirus: Viability assay - alamar blue signal for LASV Primary Screen (AID 1347083; calls by dose curve; tested in HEK293 reporter line; note: nearly all actives have a fitted effect of over 80% in size; for activity change, negative = reduced viability: series mostly up to about 57 µM)
[3] = qHTS for Inhibitors of the Functional Ribonucleoprotein Complex (vRNP) of Lymphocytic Choriomeningitis Arenaviruses (LCMV): Viability assay - alamar blue signal for LCMV Primary Screen (AID 1347085; calls by dose curve; tested in HEK293 reporter line; note: nearly all actives have a fitted effect of over 80% in size; for activity change, negative = lower viability: series mostly up to about 57 µM)
[4] = molecular target: Nucleoprotein (Lymphocytic choriomeningitis virus (strain Armstrong)) (UniProt P09992); assay: qHTS for Inhibitors of the Functional Ribonucleoprotein Complex (vRNP) of Lymphocytic Choriomeningitis Arenaviruses (LCMV): LCMV Primary Screen - GLuc reporter signal (AID 1347086); note: nearly all actives have a fitted effect of over 70% in size; for activity change, negative = inhibition: series mostly up to about 57 µM
Potency is the fitted concentration of half-maximal effect.

Sequence of Nucleoprotein (Lymphocytic choriomeningitis virus (strain Armstrong)) (P09992 whole entry, looked up): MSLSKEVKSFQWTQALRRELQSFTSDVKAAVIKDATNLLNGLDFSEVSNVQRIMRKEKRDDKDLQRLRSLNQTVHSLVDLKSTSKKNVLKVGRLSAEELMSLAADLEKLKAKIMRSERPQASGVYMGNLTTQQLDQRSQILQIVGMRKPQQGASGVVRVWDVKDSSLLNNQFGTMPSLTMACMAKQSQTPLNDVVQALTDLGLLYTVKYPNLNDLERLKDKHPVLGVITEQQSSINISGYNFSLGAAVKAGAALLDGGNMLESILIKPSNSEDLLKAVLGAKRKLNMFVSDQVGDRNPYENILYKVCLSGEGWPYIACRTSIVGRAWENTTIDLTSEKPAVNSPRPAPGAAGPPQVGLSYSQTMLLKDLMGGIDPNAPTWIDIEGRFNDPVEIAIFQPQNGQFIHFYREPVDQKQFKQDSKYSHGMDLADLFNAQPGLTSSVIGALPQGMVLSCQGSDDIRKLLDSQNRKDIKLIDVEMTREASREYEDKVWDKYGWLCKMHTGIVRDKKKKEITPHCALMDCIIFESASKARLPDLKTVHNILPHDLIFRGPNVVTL

| SMILES | Potency [1] | Potency [2] | Potency [3] | Potency [4] | activity change, negative = inhibition [1] | activity change, negative = reduced viability [2] | activity change, negative = lower viability [3] | activity change, negative = inhibition [4] |
| --- | --- | --- | --- | --- | --- | --- | --- | --- |
| CC1(C)C[C@@H](O)[C@]2(C)CC[C@]3(C)C(=CCC4[C@@]5(C)CC[C@H](O)[C@](C)(CO)C5CC[C@]43C)[C@@H]2C1 (stereo not given in full) | inactive | inactive | inactive | inactive |  |  |  |  |
| CC(=O)OC/C=C/c1ccccc1 | inactive | inactive | inactive | inactive |  |  |  |  |
| CCCC/C=C/CCCCO | inactive | inactive | inactive | inactive |  |  |  |  |
| C=CC(=O)Nc1cccc(Nc2nc(NC3CCC(N(C)C)CC3)nc3c2ncn3C(C)C)c1 (stereo not given) | 2170 nM (active) | 968 nM (active) | 544 nM (active) | 863 nM (active) |  |  |  |  |
| CN(C)c1nc(Cc2ccc(NC(=O)c3ccc4ccccc4c3)cc2)nc(Cl)c1CC(=O)O | inactive | inactive | inactive | inactive |  |  |  |  |
| CC1(C)O[C@H]2C[C@@H]3[C@H]4CCC5=CC(=O)C=C[C@]5(C)[C@@]4(F)[C@@H](O)C[C@]3(C)[C@]2(C(=O)CO)O1 | inactive | inactive | inactive | inactive |  |  |  |  |
| Cc1cc(CS(=O)(=O)c2ccccc2)cc(OCc2ccc(CN3CCC[C@H]3CO)cc2)c1 | inactive | inactive | inactive | inactive |  |  |  |  |
| COc1cc2c(cc1CC=C(C)C)C(=O)C[C@@H](c1ccc(O)cc1)O2 | inactive | inactive | inactive | inactive |  |  |  |  |
| C[C@]12C=CC(=O)N[C@@H]1CC[C@H]1[C@H]3CC[C@@H](C(=O)Nc4cc(C(F)(F)F)ccc4C(F)(F)F)[C@@]3(C)CC[C@@H]12 | inactive | inactive | inactive | inactive |  |  |  |  |
| CC(C)=CCc1c(-c2ccc(O)cc2O)oc2cc3c(c(O)c2c1=O)C=CC(C)(C)O3 | inactive | inactive | inactive | inactive |  |  |  |  |
| CO[C@H]1C=CO[C@@]2(C)Oc3c(C)c(O)c4c(O)c(c(C=NN5CCN(C)CC5)c(O)c4c3C2=O)NC(=O)C(C)=CC=C[C@H](C)[C@H](O)[C@@H](C)[C@@H](O)[C@@H](C)[C@H](OC(C)=O)[C@H]1C | inactive | inactive | inactive | inactive |  |  |  |  |
| c1csc(-c2ccc(-c3cccs3)s2)c1 | inactive | inactive | inactive | inactive |  |  |  |  |
| COC(=O)c1cc(O)cc(OC)c1C(=O)c1c(O)cc(C)cc1O | inactive | inactive | inactive | inactive |  |  |  |  |
| O=C(c1ccc(F)cc1)N1CCC[C@H](c2nc(-c3ccc(F)cc3)no2)C1 | inactive | inactive | inactive | inactive |  |  |  |  |
| CC1=CC(=O)C2=C(C)C[C@@H]3OC(=O)[C@@H](C)[C@H]3C=C12 | inactive | inactive | inactive | inactive |  |  |  |  |
| Nc1nc(Cl)nc2c1ncn2[C@@H]1O[C@H](CO)C(O)[C@H]1O (stereo not given in full) | inactive | inactive | inactive | inactive |  |  |  |  |
| CC1=C(C(=O)O)N2C(=O)C(NC(=O)CCCC(=O)O)C2SC1 (stereo not given) | inactive | inactive | inactive | inactive |  |  |  |  |
| CCCCC[C@H](O)/C=C/[C@H]1OC(O)C[C@H](O)[C@@H]1C/C=C\CC(=O)O (stereo not given in full) |  |  |  |  | -6.19% [at 0.757 µM] | 12.3% [at 0.757 µM] | -0.195% [at 0.757 µM] | 5.45% [at 0.757 µM] |
| C[C@]12CCC(=O)C=C1CC[C@@H]1[C@H]2[C@@H](O)C[C@@]2(C)[C@H]1CC[C@]2(O)C(=O)CO | inactive | inactive | inactive | inactive |  |  |  |  |
| CC[C@H]1O[C@]2(CC[C@@H]1C)C[C@@H]1C[C@@H](C/C=C(\C)C[C@@H](C)/C=C/C=C3\CO[C@@H]4[C@H](O)C(C)=C[C@@H](C(=O)O1)[C@]34O)O2 | inactive | inactive | inactive | inactive |  |  |  |  |

| SMILES | Potency [1] | Potency [2] | Potency [3] | Potency [4] | activity change, negative = inhibition [1] | activity change, negative = reduced viability [2] | activity change, negative = lower viability [3] | activity change, negative = inhibition [4] |
| --- | --- | --- | --- | --- | --- | --- | --- | --- |
| Cc1c(O)c(C)c2c(c1O)C(=O)C[C@@H](c1ccccc1)O2 | inactive | inactive | inactive | inactive |  |  |  |  |
| Fc1ccc(C(c2ccc(F)cc2)N2CCN(CC=Cc3ccccc3)CC2)cc1 | inactive | inactive | inactive | inactive |  |  |  |  |
| C[C@@H]1C2C[C@@]34COC(=O)C3=CC=C[C@H]4[C@@]13C[C@H](c1ccoc1)O[C@@H]3O2 | inactive | inactive | inactive | inactive |  |  |  |  |
| C[C@@H]1O[C@@H](OC2C(O)C(OCCc3ccc(O)c(O)c3)OC(CO)C2OC(=O)/C=C/c2ccc(O)c(O)c2)[C@H](O)[C@H](O)[C@H]1O (stereo not given in full) | inactive | inactive | inactive | inactive |  |  |  |  |
| [3H]C([3H])([3H])C(O)(CCC[C@@H](C)C1CC[C@H]2/C(=C/C=C3/C[C@@H](O)CCC3=C)CCC[C@]12C)C([3H])([3H])[3H] (stereo not given in full) | inactive | inactive | inactive | inactive |  |  |  |  |
| COc1ccc2c3c([nH]c2c1)C(C)NCC3 (stereo not given) | inactive | inactive | inactive | inactive |  |  |  |  |
| C=C1CC/C=C(\C)CC[C@@H]2[C@@H]1CC2(C)C | inactive | inactive | inactive | inactive |  |  |  |  |
| CC1(C)O[C@@H]1COc1c2ccoc2cc2oc(=O)ccc12 | inactive | inactive | inactive | inactive |  |  |  |  |
| NCCC[C@H](N)CC(=O)N[C@H]1CNC(=O)[C@H]([C@H]2C[C@H](O)N=C(N)N2)NC(=O)C(=CNC(N)=O)NC(=O)[C@H](CO)NC(=O)[C@H](CO)NC1=O | inactive | inactive | inactive | inactive |  |  |  |  |
| Cn1c2c(c(=O)c3ccccc31)C[C@@H](O)C(C)(C)O2 | inactive | inactive | inactive | inactive |  |  |  |  |
| CO[C@H]1[C@@H](OC)CC(OC2OC(CO)C(O)C(O)C2O)/C(=C\C#N)[C@@H]1O (stereo not given in full) | inactive | inactive | inactive | inactive |  |  |  |  |
| CC12CCC(=O)C=C1C(F)CC1C2C(O)CC2(C)C1CCC2(O)C(=O)CO (stereo not given) | inactive | inactive | inactive | inactive |  |  |  |  |
| CC(=O)OC[C@]1(OC(C)=O)C[C@@]23CC[C@H]4[C@@](C)(CCC[C@@]4(C)C(=O)O)[C@@H]2CC[C@@H]1C3 | inactive | inactive | inactive | inactive |  |  |  |  |
| C=CC(C)(CCC=C(C)C)OC(=O)C(C)C (stereo not given) | inactive | inactive | inactive | inactive |  |  |  |  |
| CN1c2c(nc(N)[nH]c2=O)NCC1CNc1ccc(C(=O)NC(CCC(=O)O)C(=O)O)cc1 (stereo not given) | inactive | inactive | inactive | inactive |  |  |  |  |
| C=C1CCC2[C@](C)(CO)C(O)CC[C@]2(C)C1CC=C1C(=O)OCC1O (stereo not given in full) | inactive | inactive | inactive | inactive |  |  |  |  |
| CC(C)(O)c1ccc2c(c1)CCC1C(C)(C(=O)O)CCCC21C (stereo not given) | inactive | inactive | inactive | inactive |  |  |  |  |
| COc1c(C(O)CC(C)C)ccc2c1C(=O)OCc1cc(C)cc(O)c1O2 (stereo not given) | inactive | inactive | inactive | inactive |  |  |  |  |
| CCNC(=O)CCCC=CC[C@@H]1[C@H](C=CC(O)CCc2ccccc2)[C@@H](O)C[C@@H]1O (stereo not given in full) | inactive | inactive | inactive | inactive |  |  |  |  |
| CN[C@H]1[C@@H](O)[C@@H]2O[C@@H]3O[C@H](C)CC(=O)[C@]3(O)O[C@@H]2[C@@H](NC)[C@H]1O | 5440 nM (active) | 7690 nM (active) | 2430 nM (active) | 1720 nM (active) |  |  |  |  |

| SMILES | Potency [1] | Potency [2] | Potency [3] | Potency [4] | activity change, negative = inhibition [1] | activity change, negative = reduced viability [2] | activity change, negative = lower viability [3] | activity change, negative = inhibition [4] |
| --- | --- | --- | --- | --- | --- | --- | --- | --- |
| CSc1c(Cl)c(Cl)c(Cl)c(Cl)c1Cl | inactive | inactive | inactive | inactive |  |  |  |  |
| COc1c(-c2ccc(O)cc2)oc2cc(O)cc(O)c2c1=O | inactive | inactive | inactive | inactive |  |  |  |  |
| COc1ccc(-c2cnc(-c3cccnc3)o2)cc1 | inactive | inactive | inactive | inactive |  |  |  |  |
| CNCCO | inactive | inactive | inactive | inactive |  |  |  |  |
| COc1ccc(C(=O)OC2CC3CC[C@H](C2)N3C(C)=O)cc1OC (stereo not given in full) | inactive | inactive | inactive | inactive |  |  |  |  |
| COc1cc2c(cc1OC)-c1cc3ccc4c(c3c[n+]1CC2)OCO4 | inactive | inactive | inactive | inactive |  |  |  |  |
| CC/C=C\CCOC(=O)C(C)C | inactive | inactive | inactive | inactive |  |  |  |  |
| CC1=C(/C=C/C(C)=C/C=C/C(C)=C/C=C/C=C(C)/C=C/C=C(\C)C=O)C(C)(C)CCC1 | inactive | inactive | inactive | inactive |  |  |  |  |
| CCCCCCCCCCC(C)=O | inactive | inactive | inactive | inactive |  |  |  |  |
| CC(=O)OC1c2c(ccc3ccc(=O)oc23)OC(C)(C)C1OC(=O)CC(C)C (stereo not given) | inactive | inactive | inactive | inactive |  |  |  |  |
| CC(C)OC(=O)c1ccccc1 | inactive | inactive | inactive | inactive |  |  |  |  |
| CC(O)C(C)O (stereo not given) | inactive | inactive | inactive | inactive |  |  |  |  |
| C=CC(O)CCCCC (stereo not given) | inactive | inactive | inactive | inactive |  |  |  |  |
| CCC(CC)C(=O)O | inactive | inactive | inactive | inactive |  |  |  |  |
| Cc1cc(=O)c2c(O)c3c(O)cc(O)c4c5c(O)cc(O)c6c(O)c7c(=O)cc(C)c8c1c2c(c34)c(c65)c78 | inactive | inactive | inactive | inactive |  |  |  |  |
| CCCCCCCCCCOC(C)=O | inactive | inactive | inactive | inactive |  |  |  |  |
| CC(C)=CCOc1ccc2ccc(=O)oc2c1 | inactive | inactive | inactive | inactive |  |  |  |  |
| C=CC[C@]12C[C@@H](OC)C(=O)C=C1O[C@@H](c1ccc(OC)c(OC)c1)[C@H]2C | inactive | inactive | inactive | inactive |  |  |  |  |
| CC/C=C\CC1=C(C)CCC1=O | inactive | inactive | inactive | inactive |  |  |  |  |
| COc1ccc(C[C@@H]2c3cc(O)c(OC)cc3CCN2C)cc1O | inactive | inactive | inactive | inactive |  |  |  |  |
